High-throughput results deposited in PubChem by National Center for Advancing Translational Sciences (NCATS).
Hits are enriched below; roughly 1.2% of the tested compounds scored in any of these assays.
Giardia FBPA inh-1 – Giardia lamblia aldolase inhibition; A8B2U2; purified Giardia FBPA; Potency, µM (series often up to 59.6 µM), for the others: at the top dose activity, negative = inhibition, hits mostly inhibitors; 0.71% of 290,000 active; AID 2451; further: potency means the concentration at half of the fitted maximal effect; on the % scale 0 is the no-effect control and ±100 the full control effect; nearly all actives have a fitted effect of over 55% in size
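40 nM FBPA preincubated 10 min at RT with compound (up to 57.5 uM final), then substrate plus GAPDH/TPI/NAD/arsenate coupling and diaphorase/resazurin added. Fluorescence read after 20 min at RT, 525/598 nm.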
NS1 inh – inhibitors of influenza NS1 protein function. Potency, µM (series often up to 46.1 µM), for inactives: top-dose activity, positive = more growth. 0.4% of 270,000 active. AID 2326; calls by dose curve; further: potency means the concentration at half of the fitted maximal effect; actives are rising curves; nearly all actives have a fitted effect of over 50% in size
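Compounds were scored for reversing the slow growth caused by influenza A NS1 in S. cerevisiae, measured by optical density at 600 nm. Assay medium contained 2% galactose at pH 6.0; NS1-free yeast of the same strain were the positive control.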
LmPK inh – LmPK (Leishmania mexicana) enzyme inhibition. Potency, µM (highest dose often 57.5 µM), for the others: top-dose activity change, negative = inhibition, most hits filed as inhibitors. purified LmPK, Kinase-Glo ATP luminescence, 1 h. 0.37% of 290,000 active. Q27686; further: potency means the concentration at half of the fitted maximal effect; on the % scale 0 is the no-effect control and ±100 the full control effect
Target sequence (Q27686 whole entry, looked up): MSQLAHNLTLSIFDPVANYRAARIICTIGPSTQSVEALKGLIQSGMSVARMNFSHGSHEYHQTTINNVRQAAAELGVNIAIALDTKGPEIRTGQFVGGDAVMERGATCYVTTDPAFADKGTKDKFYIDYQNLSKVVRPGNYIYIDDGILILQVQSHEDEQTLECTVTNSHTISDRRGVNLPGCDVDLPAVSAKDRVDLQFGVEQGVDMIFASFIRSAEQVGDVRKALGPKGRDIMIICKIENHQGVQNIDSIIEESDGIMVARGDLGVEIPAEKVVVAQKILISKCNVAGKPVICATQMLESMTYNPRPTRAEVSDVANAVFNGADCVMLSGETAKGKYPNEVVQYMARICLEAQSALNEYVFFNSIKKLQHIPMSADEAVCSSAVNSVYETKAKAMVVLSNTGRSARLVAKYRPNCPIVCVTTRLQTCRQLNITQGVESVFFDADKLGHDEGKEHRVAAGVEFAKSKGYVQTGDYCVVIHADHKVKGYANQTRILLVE
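Purified LmPK (0.1 nM) with 0.5 mM PEP and 0.1 mM ADP in imidazole buffer pH 7.2 with MgCl2/KCl, 1 h at room temperature. ATP formed was read by luciferase luminescence and normalized to no-enzyme and uninhibited controls.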
AMA1-RON2 inh – inhibitors of Plasmodium falciparum AMA1-RON2 interaction; AlphaScreen AMA1-biotinylated RON2 peptide binding; Potency, µM (titrated, usually from 58.2 µM), without a hit: at the top dose activity change, negative = inhibition, most hits filed as inhibitors; 0.2% of 360,000 active;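 further: potency means the concentration at half of the fitted maximal effect; 0% = vehicle wells and -100% = peptide control; nearly all actives have a fitted effect of over 45% in size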
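AMA1 (3D7) with his tag at 25 nM final met compounds first, then biotinylated RON2 peptide at 25 nM; detection used donor plus acceptor beads, 10 µg/mL apiece, read by AlphaScreen after 30 min at room temperature.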
Tb PYK inh – inhibitors of Trypanosoma brucei pyruvate kinase | 0.12% of 410,000 active | AID 624173 | Q57TT1 | Potency, µM (highest dose often 76.8 µM), for inactives: at the highest dose activity, negative = inhibition, most hits filed as inhibitors | TbPYK enzyme, Kinase-Glo Plus ATP luminescence, 45 min; further: potency means the concentration at half of the fitted maximal effect; on the % scale 0 is the no-effect control and ±100 the full control effect; nearly all actives have a fitted effect of over 50% in size
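Activity of T. brucei pyruvate kinase was followed by Kinase-Glo Plus luminescence after the enzyme reacted 45 min at room temperature with 130 uM ADP (final) and substrate. Test compounds were added before ADP at multiple concentrations.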
NS1 inh valid – influenza NS1 function inhibition validation | shares compounds with NS1 inh | influenza NS1 function cell assay, 15-point titration | activity change, negative = inhibition, % at 32.9 µM | 1,400 tested, under 10 active | AID 492980; calls by dose curve; further: 0% is about no effect
Giardia growth – Giardia lamblia growth inhibition. Giardia lamblia trophozoite growth inhibition. Potency, µM (doses to about 57.5 µM), inactives show at the top dose activity change, negative = inhibition, usual class: inhibitors. shares compounds with Giardia FBPA inh-1. 5% of 1,500 active. AID 2785;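 further: potency means the concentration at half of the fitted maximal effect; trophozoites exposed to compound for 48 h at 37 °C; on the % scale 0 is the no-effect control and ±100 the full control effect; nearly all actives have a fitted effect of over 70% in size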
Mammal cell tox – counter-screen for Giardia aldolase inhibitors: mammalian cell toxicity. shares compounds with Giardia FBPA inh-1. mammalian cell viability counter-screen, qHTS. Potency, µM (titrated, usually from 57.5 µM), for inactives: at the highest dose viability change, negative = toxicity, hits mostly inhibitors. 4% of 1,500 active;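 further: Chinese hamster ovary cells used as mammalian cytotoxicity surrogate; viability measured as cellular ATP by luminescence; potency means the concentration at half of the fitted maximal effect; compound exposure lasted 48 h before reading; on the % scale 0 is the no-effect control and ±100 the full control effect; nearly all actives have a fitted effect of over 60% in size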
Giardia FBPA inh-2 – confirmation of Giardia fructose-bisphosphate aldolase inhibitors. 5% of 1,500 active. purified Giardia aldolase enzyme activity, qHTS. Potency, µM (titrated, usually from 57.5 µM), inactives show top-dose activity change, negative = inhibition, usual class: inhibitors. shares compounds with Giardia FBPA inh-1. AID 2787; further: potency means the concentration at half of the fitted maximal effect; on the % scale 0 is the no-effect control and ±100 the full control effect; nearly all actives have a fitted effect of over 45% in size
Rabbit FBPA inh – rabbit FBP aldolase inhibition by Giardia aldolase hits; shares compounds with Giardia FBPA inh-1; Rabbit muscle FBPA enzyme inhibition, selectivity counter-screen; Potency, µM (highest dose often 57.5 µM), without a hit: at the top dose activity, negative = inhibition, most hits filed as inhibitors; 4% of 1,500 active; AID 2794; further: potency means the concentration at half of the fitted maximal effect; on the % scale 0 is the no-effect control and ±100 the full control effect; nearly all actives have a fitted effect of over 60% in size
GAPDH counter – GAPDH inhibition flagged for Giardia aldolase hits; shares compounds with Giardia FBPA inh-1; Potency, µM (series often up to 57.5 µM), inactives show at the top dose activity change, negative = inhibition, most hits filed as inhibitors; GAPDH coupling enzyme counterscreen, biochemical, qHTS; AID 2795; 6% of 1,500 active; further: potency means the concentration at half of the fitted maximal effect; on the % scale 0 is the no-effect control and ±100 the full control effect; nearly all actives have a fitted effect of over 55% in size
Starred values were filed as active, the others as inactive; ! = repeats disagree; [ ] = another dose, or the depositor's remark. Unless noted, the call rests on the fitted dose curve; in most records, active means well fitted curve in the direction sought with a large enough effect; inconclusive means small, poorly fitted or top-dose-only effect, or another doubt; inactive means no such curve, though single readings can be large; an effect the other way counts as inactive or inconclusive.

COc1ccc(-c2ccc([C@H]3[C@H]4C=CC[C@@H](C)[C@@H]4C(=O)N3Cc3ccccc3)c(F)c2)cc1C was read as Giardia FBPA inh-1 -0.1%, NS1 inh inconclusive, LmPK inh 3.3%, AMA1-RON2 inh -16.0%, Tb PYK inh -2.8% and NS1 inh valid -5.6.
COc1ccccc1NC(=O)CSc1nc2nccnc2c(=O)n1CCc1c[nH]c2ccccc12 was read as Tb PYK inh 0.2%.
Screening Cc1ccc(-c2nc3ccccc3nc2-c2ccccc2)cc1 returned Giardia FBPA inh-1 4.3%, NS1 inh -5.2%, LmPK inh 2.4%, AMA1-RON2 inh 15.0% and Tb PYK inh -0.3%.
Screening CN1C(=O)NC(=O)/C(=C/c2ccc([N+](=O)[O-])o2)C1=O returned Giardia FBPA inh-1 17.7µM*, NS1 inh 2.2%, LmPK inh -28.4%, AMA1-RON2 inh inconclusive, Tb PYK inh inconclusive, Giardia growth inconclusive, Mammal cell tox -1.7%, Giardia FBPA inh-2 inconclusive, Rabbit FBPA inh inconclusive and GAPDH counter inconclusive.
Screening CCC1CCC2(CC1)NNC(=S)NN2 returned Giardia FBPA inh-1 12.6µM*, NS1 inh 2.9%, LmPK inh -4.5%, AMA1-RON2 inh 14.1%, Tb PYK inh -9.9%, Giardia growth -10.5%[10.4 µM], Mammal cell tox 6.0%, Giardia FBPA inh-2 -6.1%, Rabbit FBPA inh 1.6% and GAPDH counter 4.8%.
O=C1NC(=O)C(c2ccccc2[N+](=O)[O-])=C1Nc1ccc(O)c(Cl)c1 was read as Giardia FBPA inh-1 25.1µM*!, NS1 inh 35.5µM*!, LmPK inh 0.9%, AMA1-RON2 inh -19.9%, Tb PYK inh -10.4%, NS1 inh valid -13.0, Giardia growth -16.0%, Mammal cell tox -4.0%, Giardia FBPA inh-2 inconclusive, Rabbit FBPA inh inconclusive and GAPDH counter -19.1%.
For COc1ccc2c(c1)c(C(C)=O)c(C)n2CCc1ccc(OC)c(OC)c1 the results were Giardia FBPA inh-1 -6.9%, NS1 inh -5.9%, LmPK inh 3.3%, AMA1-RON2 inh -6.2% and Tb PYK inh 4.1%.
Screening Cc1oc2c(O)c(O)ccc2c(=O)c1-c1ccccc1 returned Giardia FBPA inh-1 11.2µM*, NS1 inh -2.2%, LmPK inh -13.4%, AMA1-RON2 inh 99.0%, Tb PYK inh -13.3%, Giardia growth 6.2%, Mammal cell tox -0.6%, Giardia FBPA inh-2 -27.0%, Rabbit FBPA inh inconclusive and GAPDH counter -21.9%.
For COc1ccc(CN2C(=O)NC(=O)/C(=C/c3ccc(OC)c(OC)c3OC)C2=O)cc1 the results were Giardia FBPA inh-1 -7.4%, NS1 inh 10µM*, LmPK inh -2.6%, AMA1-RON2 inh 3.5%, Tb PYK inh inconclusive and NS1 inh valid 35.0.
`CC1CC(C)CN(C(=O)C(C)N(C)CC(=O)Nc2ccc(Cl)cc2)C1` (stereo unspecified) gave Giardia FBPA inh-1 19.9µM*, LmPK inh -1.3%, AMA1-RON2 inh inconclusive, Tb PYK inh 41.5%, Giardia growth -4.5%, Mammal cell tox -12.2%, Giardia FBPA inh-2 -2.4%, Rabbit FBPA inh 5.1% and GAPDH counter 6.1%.
